# The supplement of paper PMC9135407
# “And” between values parts separate entries of the source, which are not always exact repeats. Identical values can stand only once. Counter-ions that a name gives are not always drawn. The campaign covered roughly 5,800 compounds. About 620 (11%) showed activity. Many of the other results were omitted from the sample, so actives are more common in it than they were. Unmarked numbers belong to inactive results.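 The calls were made as follows: active = score above a cut-off or among the top three wells of a plate; in these data no inactive exceeds 0.85.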
# Test system: primary human hepatic stellate cells (donor 1)
# Assay: scaled lipid accumulation score (0 = DMSO-like, 1 = nortriptyline-like); higher = stronger HSC inactivation (lipid re-accumulation), active = hit call of the paper
# Conditions: 48 h
# [1] = library stock concentration: 80 uM
# [2] = library stock concentration: 400 uM
# [3] = library stock concentration: 2 mM
# [4] = library stock concentration: 10 mM
# [5] = library stock concentration: 3.33 mM
# [6] = library stock concentration: 1 mM
structure (smiles),measurement,setting,value
COc1cc(O)c2c(c1)/C=C/C[C@H](O)[C@H](O)C(=O)/C=C\C[C@H](C)OC2=O [5z-7-oxozeaenol],scaled lipid accumulation score,[1],≤ -0.016
same,scaled lipid accumulation score,[2],≤ -0.016
same,scaled lipid accumulation score,[3],≤ -0.016
same,scaled lipid accumulation score,[4],0.613
CN1C(CCl)Nc2cc(Cl)c(S(N)(=O)=O)cc2S1(=O)=O (stereo not given),scaled lipid accumulation score,[4],0.013
CN1C(CCl)Nc2cc(Cl)c(S(N)(=O)=O)cc2S1(=O)=O (stereo not given) [Methyclothiazide],scaled lipid accumulation score,[5],≤ 0
same,scaled lipid accumulation score,[4],≤ -0.001
"COC(=O)CCC[C@H](O)[C@H](O)CO [5(S),6(R)-7-trihydroxymethyl Heptanoate]",scaled lipid accumulation score,[6],≤ 0
NC[C@@H]1CC[C@@H](N)[C@@H](O[C@H]2[C@H](O)[C@@H](O[C@H]3O[C@H](CO)[C@@H](O)[C@H](N)[C@H]3O)[C@H](N)C[C@@H]2N)O1 [Dibekacin],scaled lipid accumulation score,[4],0.108
CC(CCc1ccccc1)NCC(O)c1ccc(O)c(C(N)=O)c1 (stereo not given),scaled lipid accumulation score,[4],0.089
CC(CCc1ccccc1)NCC(O)c1ccc(O)c(C(N)=O)c1 (stereo not given) [Labetalol hydrochloride],scaled lipid accumulation score,,0.321
same,scaled lipid accumulation score,[4],0.546 and 0.164
CC(C)(C)NCC(O)c1ccc(O)c(CO)c1 (stereo not given) [Salbutamol],scaled lipid accumulation score,,≤ 0
CC(C)(C)NCC(O)c1ccc(O)c(CO)c1 (stereo not given) [Albuterol hemisulfate],scaled lipid accumulation score,[4],≤ 0
CC(C)(C)NC[C@H](O)c1ccc(O)c(CO)c1,scaled lipid accumulation score,[4],≤ 0
O=C(O)c1ccc2ccccc2c1O.OCc1cc(C(O)CNCCCCCCOCCCCc2ccccc2)ccc1O (stereo not given) [Salmeterol xinafoate],scaled lipid accumulation score,[4],0.978 (active)
OCc1cc(C(O)CNCCCCCCOCCCCc2ccccc2)ccc1O (stereo not given) [Salmeterol] [listing 1 of 2 here],scaled lipid accumulation score,,0.275
same,scaled lipid accumulation score,library stock concentration: 4.8 mM,0.553
same,scaled lipid accumulation score,[4],0.62
OCc1cc(C(O)CNCCCCCCOCCCCc2ccccc2)ccc1O (stereo not given) [Salmeterol] [listing 2 of 2 here],scaled lipid accumulation score,[4],1.08 (active)
CC(CCc1ccccc1)NCC(O)c1ccc(O)c(C(N)=O)c1 (stereo not given) [Labetalol HCl],scaled lipid accumulation score,[5],≤ 0
same,scaled lipid accumulation score,[4],0.464
CC(C)(C)NCC(O)c1ccc(O)c(CO)c1 (stereo not given),scaled lipid accumulation score,[4],0.076
O=C(CCCC[C@@H]1SC[C@@H]2NC(=O)N[C@@H]21)NCCCC[C@H](NC(=O)CCN1C(=O)C=CC1=O)C(=O)O [3-(N-Maleimidopropionyl)-biocytin],scaled lipid accumulation score,[6],≤ 0
Cc1c(C(=O)Nc2ccc(N3CCC(N4CCOCC4)CC3)c(C#N)c2)cnn1-c1ccc(Cl)cc1,scaled lipid accumulation score,[5],0.756
same,scaled lipid accumulation score,[4],0.699
C[N+]1(C)[C@@H]2C[C@@H](OC(=O)C(O)(c3cccs3)c3cccs3)C[C@H]1[C@@H]1O[C@@H]12 [Tiotropium Bromide hydrate],scaled lipid accumulation score,[5],≤ 0
same,scaled lipid accumulation score,[4],≤ 0
"CCCCC[C@H]1C=C[C@@H]2[C@@H](CC=CCCCC(=O)O1)[C@@H](O)C[C@H]2O [Prostaglandin F2.alpha. 1,15-lactone]",scaled lipid accumulation score,[6],≤ 0
"CCCCC/C=C/C=C1/C=CC(=O)[C@@H]1CCCCCCC(=O)O [15-deoxy-.DELTA.12,14-Prostaglandin A1]",scaled lipid accumulation score,[6],≤ 0
CC(C)C[C@H](NC(=O)CNC(=O)c1cc(Cl)ccc1Cl)B1OC(=O)CC(CC(=O)O)(C(=O)O)O1 (stereo not given in full),scaled lipid accumulation score,[5],≤ 0
same,scaled lipid accumulation score,[4],0.118
OCC1OC(n2cnc3c(NC4CCCCC4)ncnc32)C(O)C1O (stereo not given) [N6-Cyclohexyladenosine],scaled lipid accumulation score,[4],0.037
Cc1cccc(CCN2CCC(C(=O)c3ccc(NS(C)(=O)=O)cc3)CC2)n1 [E-4031 dihydrochloride],scaled lipid accumulation score,[4],≤ 0
Cc1cccc(CCN2CCC(C(=O)c3ccc(NS(C)(=O)=O)cc3)CC2)n1,scaled lipid accumulation score,library stock concentration: 9.9 mM,0.011
Fc1ccc(Cl)cc1-c1nc(Nc2ccncc2)c2nccnc2n1,scaled lipid accumulation score,[4],≤ -0.001
O=C1C=CC(=O)C2=C1C1c3ccccc3C2c2ccccc21,scaled lipid accumulation score,[4],0.953 (active)
O=C1c2ccccc2C(=O)C1c1ccccc1 [Phenindione],scaled lipid accumulation score,,≤ 0
same,scaled lipid accumulation score,[5],≤ 0
same,scaled lipid accumulation score,library stock concentration: 9 mM,0.014
same,scaled lipid accumulation score,[4],≤ 0
"CCCCCC(O)C=CC1C2CC(CO2)C1CCCCCCC(=O)O (stereo not drawn) [9,11-methane-epoxy Prostaglandin F1.alpha.]",scaled lipid accumulation score,[6],0.048
O=C(Nc1ccc2c(c1)CCN(Cc1ncn[nH]1)C2)c1ccccc1-c1ccc(C(F)(F)F)cc1,scaled lipid accumulation score,[4],≤ 0
O=C(NC1CCN(CCCCC2(C(=O)NCC(F)(F)F)c3ccccc3-c3ccccc32)CC1)c1ccccc1-c1ccc(C(F)(F)F)cc1 [Lomitapide] [listing 1 of 2 here],scaled lipid accumulation score,[4],≤ 0
O=C(NC1CCN(CCCCC2(C(=O)NCC(F)(F)F)c3ccccc3-c3ccccc32)CC1)c1ccccc1-c1ccc(C(F)(F)F)cc1 [Lomitapide] [listing 2 of 2 here],scaled lipid accumulation score,[5],1.05 (active)
N[C@@H]1CCCN(c2c(/C=C3\SC(=O)NC3=O)cccc2-c2ccccc2)C1,scaled lipid accumulation score,[1],≤ 0
same,scaled lipid accumulation score,[2],≤ 0
same,scaled lipid accumulation score,[3],0.016
same,scaled lipid accumulation score,[5],0.072
same,scaled lipid accumulation score,[4],0.072 and 0.486
"CC(C)(C)c1cc(O)c(C(C)(C)C)cc1O [2,5-Ditertbutylhydroquinone]",scaled lipid accumulation score,library stock concentration: 22.5 mM,0.463
O=C(O)Cc1cccc(OCCCN(Cc2cccc(C(F)(F)F)c2Cl)CC(c2ccccc2)c2ccccc2)c1,scaled lipid accumulation score,[5],≤ 0
same,scaled lipid accumulation score,[4],0.181
CC(=O)OCC(=O)NCCCOc1cccc(CN2CCCCC2)c1 [Roxatidine acetate HCl],scaled lipid accumulation score,library stock concentration: 5.7 mM,≤ 0
O=C(O)/C=C\C(=O)O.O=C(O)/C=C\C(=O)O.c1cc(CN2CCCCC2)cc(OCCCNc2nc3ccccc3s2)c1,scaled lipid accumulation score,[4],1.03 (active)
CC(=O)OCC(=O)NCCCOc1cccc(CN2CCCCC2)c1,scaled lipid accumulation score,[4],≤ 0
CC(=O)OCC(=O)NCCCOc1cccc(CN2CCCCC2)c1 [Roxatidine Acetate HCl],scaled lipid accumulation score,,0.032
same,scaled lipid accumulation score,[5],≤ 0
same,scaled lipid accumulation score,[4],≤ 0
c1ccc2sc(N3CCN(Cc4ccc5c(c4)OCO5)CC3)nc2c1 [2-[1-(4-Piperonyl)piperazinyl]benzothiazole],scaled lipid accumulation score,[4],≤ 0
O=C(O)/C=C\C(=O)O.O=C(O)/C=C\C(=O)O.c1cc(CN2CCCCC2)cc(OCCCNc2nc3ccccc3s2)c1 [Zolantidine dimaleate],scaled lipid accumulation score,[4],1.5 (active)
O=C(O)Cc1cccc(OCCCN(Cc2cccc(C(F)(F)F)c2Cl)CC(c2ccccc2)c2ccccc2)c1 [GW 3965 hydrochloride],scaled lipid accumulation score,[4],≤ -0.001
CCCCCCCCCCCCCCCCCC(=O)N[C@H]1CCOC1=O [N-octadecanoyl-L-Homoserine lactone],scaled lipid accumulation score,[6],≤ 0
CCCCN1C[C@H](O)[C@@H](O)[C@H](O)[C@H]1CO [Miglustat],scaled lipid accumulation score,library stock concentration: 9.1 mM,≤ 0
Nc1nc(Nc2ccccc2)nc2c1ncn2[C@@H]1O[C@H](CO)[C@@H](O)[C@H]1O,scaled lipid accumulation score,[4],≤ 0
Cc1ccc(NC(=O)c2ccc(CN3CCN(C)CC3)cc2)cc1Nc1nccc(-c2cccnc2)n1 [Imatinib],scaled lipid accumulation score,[1],≤ 0
same,scaled lipid accumulation score,[2],≤ 0
same,scaled lipid accumulation score,[3],0.049
Cc1ccc(NC(=O)c2ccc(CN3CCN(C)CC3)cc2)cc1Nc1nccc(-c2cccnc2)n1 [Imatinib (STI571)] [listing 1 of 2 here],scaled lipid accumulation score,[4],0.92 (active)
Cc1cc(-c2ccc(CC(=O)Nc3ccc(-c4cccnc4)cc3)cc2)ccn1,scaled lipid accumulation score,[5],0.089
same,scaled lipid accumulation score,[4],0.262
Cc1ccc(NC(=O)c2ccc(CN3CCN(C)CC3)cc2)cc1Nc1nccc(-c2cccnc2)n1,scaled lipid accumulation score,[2],0.022
same,scaled lipid accumulation score,[3],≤ -0.005
same,scaled lipid accumulation score,[4],0.628
Cc1ccc(NC(=O)c2ccc(CN3CCN(C)CC3)cc2)cc1Nc1nccc(-c2cccnc2)n1 [Imatinib Mesylate (STI571)],scaled lipid accumulation score,[5],0.259
Cc1ccc(NC(=O)c2ccc(CN3CCN(C)CC3)cc2)cc1Nc1nccc(-c2cccnc2)n1 [Imatinib (STI571)] [listing 2 of 2 here],scaled lipid accumulation score,[5],0.133
CS(=O)(=O)O.Cc1ccc(NC(=O)c2ccc(CN3CCN(C)CC3)cc2)cc1Nc1nccc(-c2cccnc2)n1 [Imatinib Mesylate (STI571)],scaled lipid accumulation score,[4],1.1 (active)
CS(=O)(=O)O.Cc1ccc(NC(=O)c2ccc(CN3CCN(C)CC3)cc2)cc1Nc1nccc(-c2cccnc2)n1,scaled lipid accumulation score,[4],1.08 (active)
CS(=O)(=O)O.Cc1ccc(NC(=O)c2ccc(CN3CCN(C)CC3)cc2)cc1Nc1nccc(-c2cccnc2)n1 [Imatinib],scaled lipid accumulation score,[4],0.969 (active)
CCCCC/C=C\C/C=C\C/C=C\CCCCCCC(=O)O [Dihomo-.gamma.-Linolenic Acid],scaled lipid accumulation score,[6],0.003
CCCCC/C=C\C/C=C\C/C=C\CCCCCCC(=O)O [Dihomo-gamma-linolenic acid],scaled lipid accumulation score,[6],≤ -0.021
CCCCC(CC)COC(=O)CC(C(=O)OCC(CC)CCCC)S(=O)(=O)O (stereo not given),scaled lipid accumulation score,[4],≤ 0
CCCCC[C@H](O)/C=C/[C@H]1[C@H](O)CC(=O)[C@H]1C/C=C\CCCC(=O)OC(C)C [8-iso Prostaglandin E2 isopropyl ester],scaled lipid accumulation score,[6],≤ 0
CC/C=C\C/C=C\C/C=C\C/C=C\C/C=C\C/C=C\CCC(=O)O[C@H](COCCCCCCCCCCCCCCCC)COP(=O)([O-])OCC[N+](C)(C)C [Docosahexaenoyl PAF C-16],scaled lipid accumulation score,[6],≤ 0
CC/C=C\C/C=C\C/C=C\C/C=C\C/C=C\CCCC(=O)O[C@H](COCCCCCCCCCCCCCCCC)COP(=O)([O-])OCC[N+](C)(C)C [Eicosapentaenoyl PAF C-16],scaled lipid accumulation score,[6],≤ 0
